The panel holds about 83,000 compounds, 20% with a hit somewhere; the sample as a whole holds those more often.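 Single-dose data. Exposure time 48 hours. Values below 10 considered active.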 Active and inactive are the calls of the source.

This note sets out measurements from PubChem BioAssay (NCI).

In this assay the test system is SK-OV-3 ovarian. Kind of assay: NCI-60 one-dose screen, 48 h (100 = growth as untreated, 0 = no growth, -100 = all killed). The settings on record: 10 µM unless noted. The protocol: Growth inhibition of the SK-OV-3 human tumor cell line is measured as a screen for anti-cancer activity. Cells are grown in 96 well plates and exposed to the test compound for 48 hours. Compounds are tested at a single concentration, which is 10^-5 M for most compounds. The reported endpoint is percent growth (GI% or GIPRCNT), where numbers from 0 - 100% represent growth inhibition, and numbers from -100% - 0 represent cell death. For example, a value of 40 represents 60% growth inhibition. A value of 0 means no net growth occurred over the course of the experiment. A value of -40 indicates 40% of cells at the beginning of the experiment died by the end of the experiment. A value of -100 means all cells are dead at the end of the experiment.
NCI-60 Human Tumor Cell Lines Screen was performed using the standard one-dose NCI protocol, which is described in more detail at https://dtp.cancer.gov/discovery_development/nci-60/default.htm.
Compounds with GIPRCNT values below 10 were considered active. Activity score was based on GIPRCNT using the following formula: […]
Score is 0 for GIPRCNT values of 100 or above, 50 for GIPRCNT values of 0, and 100 for GIPRCNT values of -100.
Turning to `Fc1ccc2[nH]cc(-c3nc(-c4c[nH]c5c(Cl)nccc45)cs3)c2c1`, the growth is 47.5% (inactive). On to `CNCCCNc1nc2ccccc2c2c(=O)c3cc(Cl)ccc3sc12`, for which the growth is 84.4% (inactive). For `CCOC(=O)CNC1=C(Cl)C(=O)N(Cc2ccc(Cl)cc2)C1=O` the value was 99.6% (inactive); for `CNCC[C@H](Oc1cccc2ccccc12)c1cccs1`, 109% (inactive); for `CCCCCc1ccc(S(=O)(=O)Nc2cc(-c3csc(NC(C)=O)n3)ccc2N2CCN(C)CC2)cc1`, 92.6% (inactive).

For the compound `COc1ccc(C2CC(n3ccnc3)c3cc(OC)c(OC)c(OC)c32)cc1O` (stereo not given), the growth is 86.3% (inactive). Take `O=C(/C=C/c1ccco1)Nc1ncc(Cc2cc(Cl)ccc2Cl)s1`: the growth is 31.9% (inactive).

Regarding `CCC(C)(C)c1ccc(Nc2ccc(Nc3ccc(C(C)(C)CC)cc3)cc2)cc1`, the growth was 89.7% (inactive). For `COC(=O)[C@@]1(C)CC[C@]2(C)CC[C@]3(C)C4=CC=C5C(=CC(=O)C(O)=C5C)[C@]4(C)[C@@H](O)C[C@@]3(C)[C@@H]2C1` the value was 82.4% (inactive); for `COc1ccc(/C=C/C(c2cc(OC)c(OC)c(OC)c2)n2cncn2)cc1O` (stereo not given), 12.7% (inactive); for `CCOC(=O)c1cn2ncnc(Oc3ccc(NC(=O)NC4CC4)c(Cl)c3)c2c1C`, 111% (inactive). Under `COc1ccccc1S(=O)(=O)Nc1ccc2c3c(cc(CCC(=O)NCCCCNc4cccc5c4C(=O)N(C4CCC(=O)NC4=O)C5=O)cc13)C(=O)N2C` (stereo not given) stands 34.6% (inactive). Under `C=C[C@@]1(C)CC(=O)[C@@H](C(C)(C)c2cn(C)c3ccc(Br)cc23)C[C@@H]1O[Si](C)(C)C(C)(C)C` stands 115% (inactive). Regarding `O=C1C=CC2(O)OC/C(=C\c3ccccc3)C(O)=C2C1=O` (stereo not given), the growth was 86.6% (inactive). For `COc1ccc2c(c1)CC[C@@H]1[C@@H]2CC[C@]2(C)c3c(cc(C#N)c4c3sc3ccccc34)C[C@@H]12` the value was 108% (inactive). Regarding `COc1cc(OC)c2c(=O)c3c(CC=C(C)C)cc(OC)c(O)c3oc2c1`, the growth is 96.6% (inactive). Under `N#Cc1c(-c2ccc(Cl)cc2)nc(NN=Cc2ccc[nH]2)nc1N1CCOCC1` stands 84.7% (inactive); under `C(=C(\C1=NCCN1)n1ccc2ccccc21)/c1ccccc1`, 105% (inactive); under `COc1cc(Cc2cc(-c3ccccc3)nn(Cc3ccccc3)c2=O)cc(OC)c1OC`, 82.3% (inactive). For `C=C(C)[C@@H]1CC[C@]2(C(=O)N3CCNCC3)CC[C@]3(C)[C@H](CC[C@@H]4[C@@](C)(CCC(=O)N5CCNCC5)[C@H](C(=C)C)CC[C@]43C)[C@@H]12` the value was 101% (inactive); for `Nc1cc(-c2ccc(Cl)cc2)nn1-c1nnc(/C=C/c2ccco2)c(=O)[nH]1`, 60.7% (inactive). Under `COc1ccc2c(c1)CC[C@@H]1[C@@H]2CC[C@]2(C)C3C(=CC(COC(C)=O)C4C(=O)N(c5ccc(Cl)cc5)C(=O)C43)C[C@@H]12` (stereo not given in full) stands 125% (inactive); under `Oc1nc(NCc2ccccc2)sc1/C=C1\C=Nc2ncccc21`, 53.9% (inactive); under `Cc1ccc2cnc(N)c(C#Cc3cc(C(=O)Nc4ccc(CN5CCN(C)CC5)c(C(F)(F)F)c4)cnc3C)c2c1`, 50.5% (inactive).

`O=c1c2ccccc2n(C[C@H]2CO2)c2ccccc12`: the growth is -13.5% (active).

With `Cc1ncc(C(=O)Nc2ccc(CN3CCN(C)CC3)c(C(F)(F)F)c2)cc1C#Cc1cnc(N)c2ccc(C#N)cc12`, the growth was -14.6% (active). Under `CCCCNC(=O)c1ccc2c(c1)nc(-c1ccccc1)n2C1CCCCC1` stands 48.4% (inactive); under `C=CCN=c1sc(-c2ccc3ccccc3c2)cn1NC(=O)c1cc2ccc1CCc1ccc(cc1)CC2`, 82.1% (inactive); under `CC(C)NS(=O)(=O)/N=C1\NC(=O)NC1=C(Cl)Cl`, 102% (inactive).

Regarding `CCCc1cc(=O)oc2c(C(=O)CC(C)C)c(O)c(CC=C(C)C)c(O)c12`, the growth was 23.3% (inactive).

`COc1ccc(C(=O)/C=C/c2ccccc2)cc1S(N)(=O)=O`: the growth was 116% (inactive). Under `CCOC(=O)c1c(C)nc2ccccc2c1/C=C/c1ccc(F)cc1` stands 87.6% (inactive); under `O=C1/C(=C/c2c[nH]c(=O)[nH]c2=O)SC(=S)N1Cc1ccccc1`, 103% (inactive). For `C[C@H](c1nc2ccc(C#N)cc2[nH]1)[C@H]1CC[C@H]2[C@@H]3CCC4=CC(=O)CC[C@]4(C)[C@H]3CC[C@]12C` the value was 80% (inactive); for `Cc1c(O)cc(-c2cnc(N/N=C/c3ccccc3)s2)c(O)c1C`, 102% (inactive); for `COc1ccc(-c2nc3ccc(C)cc3c3c2c(=O)n(C)c(=O)n3C)cc1OC`, 109% (inactive). For `O=C(Nc1ccccc1O)c1ccc(CNc2ccnc(C(F)(F)F)c2)cc1` the value was 58.6% (inactive); for `CCCC(O)Cn1ncc(C(=O)OCC)c1NC(=O)NCc1cccc(C(F)(F)F)c1` (stereo not given), 84.8% (inactive); for `CC(=O)N1N=C(c2ccc(Nc3nc(Nc4ccc(F)cc4)nc(Nc4ccc(F)cc4)n3)cc2)CC1c1ccc(N(C)C)cc1` (stereo not given), 90.6% (inactive).

Take `COc1ccc2c(c1)C(C)Cc1c(ncnc1-n1cnc3cc(C)ccc31)N2C` (stereo not given): the growth was 19.8% (inactive).
